In PubChem BioAssay:
The source made the active and inactive calls.

Experiments:
[1] = system: PRMT1 (protein arginine N-methyltransferase 1); assay: small molecules binding arginine methyltransferase PRMT1 – biochemical, small-molecule microarray, 635 nm fluorescence, primary screen (AID 1088); conditions: higher = more signal;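 also: binding of Prmt1 protein to compounds spotted on small-molecule microarray slides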
[2] = growth effects on S. cerevisiae YJM789 – YJM789 clinical isolate, OD600, 24 h, basal, primary screen (AID 1089); conditions: higher = more signal, called active from +8 up or from −8 down;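 also: growth of clinical yeast isolate S. cerevisiae YJM 789 seeded 1000 cells per well; test concentration not given here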
[3] = S. pombe growth modifiers, basal conditions – strain 972, OD600, 24 h, no modulator, primary screen (AID 1090);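 also: basal condition with compound alone and no growth modifier present; test concentration not given here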; conditions: S. pombe 972 growth, higher = more signal, called active from +8 up or from −8 down
[4] = budding yeast growth modifiers under rapamycin – strain BY4716, OD600, 96 h, primary screen (AID 1091); also: test concentration not given here; conditions: S. cerevisiae BY4716 + rapamycin, higher = more signal, called active from +8 up or from −8 down
[5] = target: Torsin-1A-interacting protein 2 (Homo sapiens) (UniProt Q8NFQ8); assay: small molecules binding lysate-expressed LULL1 – cell lysate, human LULL1 lysate, 635/667 nm fluorescence, primary screen (AID 1092); conditions: small-molecule microarray, hLULL1 lysate binding, 635 nm fluorescence; higher = more signal;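 also: probe is lysate of COS7 cells overexpressing human LULL1; score merges per-feature 667 nm fluorescence with signal-to-noise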
Chain of Torsin-1A-interacting protein 2 (Homo sapiens) (Q8NFQ8 whole entry, looked up): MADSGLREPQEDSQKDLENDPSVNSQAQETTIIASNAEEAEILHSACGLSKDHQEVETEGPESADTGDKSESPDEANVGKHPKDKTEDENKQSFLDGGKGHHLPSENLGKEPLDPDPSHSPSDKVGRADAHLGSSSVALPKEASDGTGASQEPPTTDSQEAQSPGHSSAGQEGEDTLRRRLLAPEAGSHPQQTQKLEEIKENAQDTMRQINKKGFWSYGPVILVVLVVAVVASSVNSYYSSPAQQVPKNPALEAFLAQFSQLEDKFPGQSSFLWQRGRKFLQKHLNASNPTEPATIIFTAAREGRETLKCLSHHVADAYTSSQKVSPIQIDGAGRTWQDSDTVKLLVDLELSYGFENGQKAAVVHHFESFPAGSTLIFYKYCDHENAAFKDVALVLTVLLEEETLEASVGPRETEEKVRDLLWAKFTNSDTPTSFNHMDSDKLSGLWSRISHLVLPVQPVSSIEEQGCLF

[6] = optical density change of DRC41 E. coli – strain DRC41, OD650, 24 h, E. coli filamentation project, primary screen (AID 1093);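 also: MC1000 strain lacking acrAB efflux and sulA so SOS filamentation is blocked; test concentration not given here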; conditions: E. coli DRC41 growth, higher = more signal, called active from +8 up or from −8 down
[7] = probe aLefty2 binding to arrayed compounds – biochemical, biotinylated probe, 635/667 nm fluorescence, primary screen (AID 1094); conditions: small-molecule microarray, higher = more signal;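 also: score merges spot fluorescence near 667 nm with spot signal-to-noise ratio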
[8] = system: Noggin (protein binding on small-molecule microarray); assay: small molecules binding Noggin protein – biochemical, 635/667 nm fluorescence, primary screen (AID 1095); conditions: 635 nm fluorescence, higher = more signal;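 also: score merges 667 nm feature fluorescence with signal to noise over triplicate slides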
[9] = target: Neurogenic locus notch homolog protein 3 (Homo sapiens) (UniProt Q9UM47); assay: small molecules binding NOTCH3 protein – biochemical, 635/667 nm fluorescence, primary screen (AID 1096); conditions: small-molecule microarray, 635 nm fluorescence, higher = more signal
Chain of Neurogenic locus notch homolog protein 3 (Homo sapiens) (Q9UM47 whole entry, looked up): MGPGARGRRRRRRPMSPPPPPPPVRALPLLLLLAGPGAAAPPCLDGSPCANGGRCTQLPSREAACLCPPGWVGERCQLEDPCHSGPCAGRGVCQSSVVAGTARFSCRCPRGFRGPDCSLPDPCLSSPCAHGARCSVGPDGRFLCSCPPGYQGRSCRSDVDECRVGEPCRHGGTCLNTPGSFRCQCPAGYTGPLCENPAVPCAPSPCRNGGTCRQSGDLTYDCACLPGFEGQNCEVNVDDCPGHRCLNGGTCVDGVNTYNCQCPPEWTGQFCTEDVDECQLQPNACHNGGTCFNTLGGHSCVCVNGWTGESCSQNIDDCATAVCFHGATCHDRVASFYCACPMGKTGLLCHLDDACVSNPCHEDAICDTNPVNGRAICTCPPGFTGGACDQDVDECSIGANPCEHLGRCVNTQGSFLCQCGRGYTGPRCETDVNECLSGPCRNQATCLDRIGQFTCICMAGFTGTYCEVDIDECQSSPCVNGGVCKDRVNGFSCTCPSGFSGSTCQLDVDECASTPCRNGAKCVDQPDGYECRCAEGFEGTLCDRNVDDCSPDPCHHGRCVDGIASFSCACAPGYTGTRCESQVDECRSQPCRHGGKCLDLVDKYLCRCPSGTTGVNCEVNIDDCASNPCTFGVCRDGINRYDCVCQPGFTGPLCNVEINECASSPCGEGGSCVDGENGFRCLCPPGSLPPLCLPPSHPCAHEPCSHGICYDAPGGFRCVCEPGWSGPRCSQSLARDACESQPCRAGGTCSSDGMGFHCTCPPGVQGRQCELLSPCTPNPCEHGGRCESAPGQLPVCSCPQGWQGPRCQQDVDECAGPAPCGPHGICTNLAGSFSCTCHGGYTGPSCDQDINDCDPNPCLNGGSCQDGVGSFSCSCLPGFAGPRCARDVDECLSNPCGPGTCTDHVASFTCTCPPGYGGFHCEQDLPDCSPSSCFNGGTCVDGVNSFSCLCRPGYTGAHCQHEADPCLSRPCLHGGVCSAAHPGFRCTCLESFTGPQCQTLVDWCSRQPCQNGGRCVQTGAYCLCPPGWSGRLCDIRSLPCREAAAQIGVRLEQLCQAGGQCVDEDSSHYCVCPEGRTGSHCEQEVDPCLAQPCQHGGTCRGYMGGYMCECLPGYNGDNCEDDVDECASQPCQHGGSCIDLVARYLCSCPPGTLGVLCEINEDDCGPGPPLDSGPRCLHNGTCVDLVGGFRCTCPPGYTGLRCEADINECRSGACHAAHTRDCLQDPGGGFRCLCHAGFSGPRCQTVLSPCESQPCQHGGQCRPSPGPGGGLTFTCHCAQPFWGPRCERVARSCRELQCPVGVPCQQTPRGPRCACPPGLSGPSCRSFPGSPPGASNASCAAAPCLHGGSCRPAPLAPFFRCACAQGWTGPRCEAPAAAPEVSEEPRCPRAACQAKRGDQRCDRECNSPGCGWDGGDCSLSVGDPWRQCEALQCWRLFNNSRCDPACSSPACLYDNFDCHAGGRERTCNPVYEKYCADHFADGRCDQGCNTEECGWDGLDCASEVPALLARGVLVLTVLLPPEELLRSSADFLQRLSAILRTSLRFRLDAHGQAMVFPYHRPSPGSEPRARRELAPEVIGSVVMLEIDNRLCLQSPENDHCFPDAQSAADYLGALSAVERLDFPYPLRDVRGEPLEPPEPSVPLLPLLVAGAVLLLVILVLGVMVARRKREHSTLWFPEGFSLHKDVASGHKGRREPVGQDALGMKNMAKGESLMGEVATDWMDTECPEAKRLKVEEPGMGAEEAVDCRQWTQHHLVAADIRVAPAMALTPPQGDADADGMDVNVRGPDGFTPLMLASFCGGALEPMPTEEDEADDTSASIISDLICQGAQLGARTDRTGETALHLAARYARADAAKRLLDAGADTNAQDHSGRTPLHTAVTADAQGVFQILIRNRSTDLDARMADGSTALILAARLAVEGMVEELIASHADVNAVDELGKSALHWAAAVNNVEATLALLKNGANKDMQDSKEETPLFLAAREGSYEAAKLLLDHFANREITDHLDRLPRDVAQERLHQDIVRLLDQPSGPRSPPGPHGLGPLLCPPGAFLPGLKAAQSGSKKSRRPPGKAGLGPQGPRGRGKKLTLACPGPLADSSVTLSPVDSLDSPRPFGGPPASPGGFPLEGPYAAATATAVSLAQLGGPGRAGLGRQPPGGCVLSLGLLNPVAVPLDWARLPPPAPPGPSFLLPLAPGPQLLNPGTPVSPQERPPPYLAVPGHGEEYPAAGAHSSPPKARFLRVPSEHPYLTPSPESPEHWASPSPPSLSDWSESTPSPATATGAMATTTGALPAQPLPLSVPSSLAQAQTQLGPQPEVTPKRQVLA

[10] = probe aEGFR binding to arrayed compounds – biochemical, biotinylated probe, 635/667 nm fluorescence, primary screen (AID 1097); conditions: small-molecule microarray, higher = more signal;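 also: probe is a biotinylated anti-EGFR antibody binding compounds printed on slides; score combines fluorescence near 667 nm and signal to noise of each spot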

COc1ccc(O[C@H]2C=C[C@@H](c3ccccc3)O[C@@H]2CON=C(C)CCN2CCCc3nc(C)c(C)cc32)cc1
composite z-score [1]: 1.42
z-score [2]: -0.571 (inactive)
z-score [3]: -0.739 (inactive)
z-score [4]: -0.706 (inactive)
composite z-score [5]: 1.56
z-score [6]: 0.766 (inactive)
composite z-score [7]: -0.0511
composite z-score [8]: 0.485
composite z-score [9]: 1.02
composite z-score [10]: -0.0531

CCOC(=O)[C@H](CC(C)C)NC(=O)CCC1CC(OC(=O)NCc2ccc3c(c2)OCO3)CC2(CCCC(COC(=O)NCCc3ccccc3OC)O2)O1 (stereo not given in full)
composite z-score [1]: 1.34
z-score [2]: -0.156 (inactive)
z-score [3]: 0.249 (inactive)
z-score [4]: 0.947 (inactive)
composite z-score [5]: 1.99
z-score [6]: -0.133 (inactive)
composite z-score [7]: -0.136
composite z-score [8]: 0.474
composite z-score [9]: 1.11
composite z-score [10]: -0.0177

O=C1[C@H]2[C@H]3[C@H](O)[C@H](O)CC(=NO[C@@H]4O[C@H](CO)[C@@H](O)[C@H](O)[C@H]4O)[C@@H]3CC[C@H]2C(=O)N1C1CCCCC1
composite z-score [1]: 0.112
z-score [2]: 0.0081 (inactive)
z-score [3]: -0.159 (inactive)
z-score [4]: -0.291 (inactive)
composite z-score [5]: 0.301
z-score [6]: -0.166 (inactive)
composite z-score [7]: -0.174
composite z-score [8]: 0.662
composite z-score [9]: 0.749
composite z-score [10]: -0.111

O=C1C[C@@H](O)[C@@H](O)[C@@H]2[C@@H]3C(=O)N(c4ccc(F)cc4F)C(=O)[C@@H]3CC[C@H]12
composite z-score [1]: 0.599
z-score [2]: -0.175 (inactive)
z-score [3]: -0.177 (inactive)
z-score [4]: -0.147 (inactive)
composite z-score [5]: 0.734
z-score [6]: 0.124 (inactive)
composite z-score [7]: -0.0782
composite z-score [8]: 0.43
composite z-score [9]: 0.6
composite z-score [10]: -0.0695

O=C1C2=CC[C@H]3C(=O)N(C[C@@H]4CCCO4)C(=O)[C@H]3[C@H]2[C@H](O)[C@@H]2O[C@H]12
composite z-score [1]: 0.514
z-score [2]: 0.0382 (inactive)
z-score [3]: -0.722 (inactive)
z-score [4]: 0.109 (inactive)
composite z-score [5]: -0.553
z-score [6]: -0.0137 (inactive)
composite z-score [7]: -0.126
composite z-score [8]: -0.0904
composite z-score [9]: -0.264
composite z-score [10]: -0.0565

COC(=O)CC=C[C@@H](C)[C@@H](C=NOC[C@@H](C)[C@H](OCc1ccccc1)C(C)C)NS(=O)(=O)c1ccc(C)cc1
composite z-score [1]: 0.123
z-score [2]: -0.161 (inactive)
z-score [3]: 1.53 (inactive)
z-score [4]: 0.227 (inactive)
composite z-score [5]: 0.0335
z-score [6]: -1.42 (inactive)
composite z-score [7]: -0.27
composite z-score [8]: 0.452
composite z-score [9]: -1.44
composite z-score [10]: -0.142

O=C1[C@H]2[C@H]3[C@H](O)[C@H](O)CC(=NO[C@@H]4O[C@H](CO)[C@@H](O)[C@H](O)[C@H]4O)[C@@H]3CC[C@H]2C(=O)N1c1cccc(Oc2ccccc2)c1
composite z-score [1]: -0.175
z-score [2]: -0.603 (inactive)
z-score [3]: 0.275 (inactive)
z-score [4]: 0.0506 (inactive)
composite z-score [5]: 0.879
z-score [6]: 0.364 (inactive)
composite z-score [7]: -0.028
composite z-score [8]: 0.672
composite z-score [9]: 0.449
composite z-score [10]: 0.0102

COc1ccc(OC[C@H]2CN3[C@@H](CC[C@@H](C)[C@@H]3c3ccc(Br)cc3)C(=O)O2)cc1
composite z-score [1]: 0.591
z-score [2]: -0.313 (inactive)
z-score [3]: -0.237 (inactive)
z-score [4]: 0.179 (inactive)
composite z-score [5]: 0.184
z-score [6]: -0.915 (inactive)
composite z-score [7]: -0.198
composite z-score [8]: 0.318
composite z-score [9]: -0.175
composite z-score [10]: -0.0082

CCOC(=O)[C@H](Cc1ccccc1)NC(=O)CCC1CC(OC(=O)NCc2ccc3c(c2)OCO3)CC2(CCCC(COC(=O)NCCOc3ccccc3)O2)O1 (stereo not given in full)
composite z-score [1]: 1.48
z-score [2]: 0.0339 (inactive)
z-score [3]: 0.486 (inactive)
z-score [4]: 0.576 (inactive)
composite z-score [5]: 1.31
z-score [6]: 0.196 (inactive)
composite z-score [7]: -0.0446
composite z-score [8]: 0.484
composite z-score [9]: 1.12
composite z-score [10]: 0.0436

CC(C)(C)N1C(=O)[C@H]2[C@H]3[C@H](O)[C@H](O)CC(=NOC[C@@H](O)COCc4ccco4)[C@@H]3CC[C@H]2C1=O
composite z-score [1]: -0.424
z-score [2]: -0.0093 (inactive)
z-score [3]: 0.257 (inactive)
z-score [4]: 0.498 (inactive)
composite z-score [5]: -0.238
z-score [6]: 0.635 (inactive)
composite z-score [7]: 0.16
composite z-score [8]: 0.0106
composite z-score [9]: -0.589
composite z-score [10]: -0.141

Cc1ccc(S(=O)(=O)N[C@@H]2COC(=O)CC=C[C@@H](C)[C@H](NS(=O)(=O)c3ccc(C)cc3)COC(=O)[C@H](C)NC(=O)CC=C[C@H]2C)cc1
composite z-score [1]: -0.287
z-score [2]: -0.0073 (inactive)
z-score [3]: 0.13 (inactive)
z-score [4]: 0.147 (inactive)
composite z-score [5]: -0.865
z-score [6]: 0.715 (inactive)
composite z-score [7]: -0.291
composite z-score [8]: 0.354
composite z-score [9]: -0.632
composite z-score [10]: -0.16

CC(CCN1CCCc2nc(C)c(C)cc21)=NOC[C@@H](C)[C@H](OCc1ccccc1)C(C)C
composite z-score [1]: -0.0185
z-score [2]: -2.02 (inactive)
z-score [3]: -1.8 (inactive)
z-score [4]: -0.788 (inactive)
composite z-score [5]: 1.4
z-score [6]: -0.287 (inactive)
composite z-score [7]: -0.286
composite z-score [8]: -0.187
composite z-score [9]: -0.763
composite z-score [10]: -0.183

CC(C)CON=C1C[C@@H](O)[C@@H](O)[C@@H]2[C@@H]3C(=O)N(c4ccc(F)cc4F)C(=O)[C@@H]3CC[C@@H]12
composite z-score [1]: 0.601
z-score [2]: 0.0347 (inactive)
z-score [3]: -0.786 (inactive)
z-score [4]: -0.733 (inactive)
composite z-score [5]: 0.956
z-score [6]: 1.24 (inactive)
composite z-score [7]: -0.212
composite z-score [8]: 0.344
composite z-score [9]: 0.898
composite z-score [10]: -0.026

O=C(NN=C1C[C@@H](O)[C@@H](O)[C@@H]2[C@@H]3C(=O)N(Cc4ccccc4)C(=O)[C@@H]3CC[C@H]12)OCc1ccccc1
composite z-score [1]: -0.38
z-score [2]: -0.79 (inactive)
z-score [3]: -0.815 (inactive)
z-score [4]: -1.27 (inactive)
composite z-score [5]: -0.845
z-score [6]: 0.399 (inactive)
composite z-score [7]: -0.269
composite z-score [8]: 0.382
composite z-score [9]: 0.577
composite z-score [10]: -0.0796

CC(CCC(=O)OC[C@H]1O[C@H](C#Cc2ccccc2)C=C[C@@H]1Oc1ccc(C)cc1)=NOC[C@@H](C)[C@H](OCc1ccccc1)C(C)C
composite z-score [1]: -0.694
z-score [2]: -0.78 (inactive)
z-score [3]: 0.484 (inactive)
z-score [4]: -0.468 (inactive)
composite z-score [5]: -1.27
z-score [6]: -0.346 (inactive)
composite z-score [7]: -0.342
composite z-score [8]: 0.809
composite z-score [9]: -1.27
composite z-score [10]: -0.24

CC(CCC(=O)OC[C@H]1O[C@H](C#Cc2ccccc2)C=C[C@@H]1Oc1ccc(C)cc1)=NOC(C)CN1CCCCc2nc(C)c(C)cc21 (stereo not given in full)
composite z-score [1]: 0.479
z-score [2]: -0.167 (inactive)
z-score [3]: -0.324 (inactive)
z-score [4]: -0.773 (inactive)
composite z-score [5]: 0.238
z-score [6]: 0.136 (inactive)
composite z-score [7]: -0.0454
composite z-score [8]: -0.0193
composite z-score [9]: -0.171
composite z-score [10]: -0.18
